Assay results reported in PubChem BioAssay AID1159580 (chemical genetic matrix, 2015).
Where “and” joins values, the source holds several entries; their conditions need not be identical. Equal values may be shown once. Among all 5,500 compounds or so, about 2,000 (36%) were called active. About 18% were inconclusive and are not listed. No stated cut-off is given here; in the data, active means normalized growth mostly below about 0.91 (no sharp cut-off); inconclusive means no clear call, values can overlap the other calls; inactive means mostly above about 0.92. This is one part of the list.

Test: chemical genetic growth profiling, strain panel (AID 1159580);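 further: tested at 20 µM; growth read once vehicle control cultures reached saturation at 30 °C; 1 = growth at the plate median or of vehicle wells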
Settings: S. cerevisiae deletion strains, growth OD

Measured: normalized growth

Oc1ccc(/C=C/c2cc(O)cc(O)c2)cc1
0.892 (active) and 0.981 (inactive): locus YHR030C, strain SLT2, stronger effect = lower value
active: locus YDL192W, strain arf1, stronger effect = lower value 0.865 | locus YDR101C, strain arx1, stronger effect = lower value 0.873 | locus YDR137W, strain rgp1, stronger effect = lower value 0.681 | locus YDR195W, strain ref2 1.18 [resistant] | locus YDR502C, strain sam2, stronger effect = lower value 0.895 | locus YGL078C, strain dbp3, stronger effect = lower value 0.895 | locus YGL086W, strain mad1, stronger effect = lower value 0.897 | locus YKL009W, strain mrt4, stronger effect = lower value 0.779 | locus YKR001C, strain vps1, stronger effect = lower value 0.692 | locus YLR262C, strain YPT6 (second series), stronger effect = lower value 0.822 | locus YLR371W, strain rom2, stronger effect = lower value 0.766 | locus YLR418C, strain cdc73, stronger effect = lower value 0.686 | locus YMR307W, strain GAS1, stronger effect = lower value 0.538 | locus YNR052C, strain pop2, stronger effect = lower value 0.833 | locus YOL147C, strain pex11, stronger effect = lower value 0.926 | locus YOR184W, strain ser1, stronger effect = lower value 0.729 | locus YPR163C, strain tif3, stronger effect = lower value 0.909 | strain wtn01, stronger effect = lower value 0.895
0.406 (active) and 1.01 (inactive): locus YJL095W, strain BCK1, stronger effect = lower value
inactive: locus YAL013W, strain DEP1, stronger effect = lower value 0.972 and 1.02 | locus YAL021C, strain ccr4, stronger effect = lower value 0.995 | locus YAL026C, strain drs2, stronger effect = lower value 0.978 | locus YAL030W, strain snc1, stronger effect = lower value 0.99 | locus YAL040C, strain CLN3, stronger effect = lower value 0.987 | locus YBL061C, strain skt5, stronger effect = lower value 0.992 | locus YBR009C, strain hhf1, stronger effect = lower value 0.968 | locus YBR021W, strain FUR4, stronger effect = lower value 0.961 | locus YBR023C, strain chs3, stronger effect = lower value 0.99 | locus YBR171W, strain sec66, stronger effect = lower value 1.01 | locus YBR229C, strain ROT2, stronger effect = lower value 1.02 | locus YBR231C, strain swc5, stronger effect = lower value 0.988 | locus YBR279W, strain paf1, stronger effect = lower value 0.988 | locus YCL011C, strain gbp2, stronger effect = lower value 0.996 | locus YCL016C, strain dcc1, stronger effect = lower value 0.99 | locus YCL029C, strain bik1, stronger effect = lower value 0.929 | locus YCL061C, strain MRC1 (second series), stronger effect = lower value 0.987 | locus YCL061C, strain MRC1, stronger effect = lower value 0.99 | locus YCL069W, strain vba3, stronger effect = lower value 1.01 | locus YCR088W, strain abp1, stronger effect = lower value 1 | locus YDL005C, strain med2, stronger effect = lower value 0.999 | locus YDL035C, strain GPR1, stronger effect = lower value 0.939 | locus YDL040C, strain nat1, stronger effect = lower value 0.982 | locus YDL074C, strain BRE1, stronger effect = lower value 0.867 | locus YDL101C, strain DUN1, stronger effect = lower value 0.999 | locus YDL134C, strain PPH21, stronger effect = lower value 0.982 | locus YDL185W, strain tfp1, stronger effect = lower value 0.939 | locus YDR001C, strain nth1, stronger effect = lower value 0.999 | locus YDR069C, strain doa4, stronger effect = lower value 0.988 | locus YDR150W, strain NUM1, stronger effect = lower value 0.985 | locus YDR159W, strain sac3, stronger effect = lower value 0.954 | locus YDR162C, strain NBP2, stronger effect = lower value 0.948 | locus YDR297W, strain sur2, stronger effect = lower value 0.977 | locus YDR318W, strain mcm21, stronger effect = lower value 0.983 | locus YDR334W, strain swr1, stronger effect = lower value 0.997 | locus YDR335W, strain msn5, stronger effect = lower value 1.01 | locus YDR363W, strain ESC2, stronger effect = lower value 1.01 | locus YDR388W, stronger effect = lower value 0.962 | locus YDR392W, strain spt3, stronger effect = lower value 0.842 | locus YEL003W, strain gim4, stronger effect = lower value 0.992 | locus YEL037C, strain rad23, stronger effect = lower value 1.01 | locus YEL061C, strain CIN8 (second series), stronger effect = lower value 1.01 | locus YEL061C, strain CIN8, stronger effect = lower value 0.986 | locus YER002W, strain NOP16, stronger effect = lower value 0.98 | locus YER015W, strain faa2, stronger effect = lower value 0.986 | locus YER016W, strain bim1, stronger effect = lower value 0.994 | locus YER110C, stronger effect = lower value 0.98 | locus YER111C, strain swi4, stronger effect = lower value 1.01 | locus YER155C, strain BEM2 (second series), stronger effect = lower value 0.986 | locus YER155C, strain BEM2, stronger effect = lower value 1.02 | locus YER167W, strain BCK2, stronger effect = lower value 1.01 | locus YFR010W, strain ubp6, stronger effect = lower value 0.984 | locus YGL167C, strain pmr1, stronger effect = lower value 0.978 | locus YGL173C, strain kem1, stronger effect = lower value 0.994 | locus YGL227W, strain vid30, stronger effect = lower value 0.991 | locus YGL240W, strain doc1, stronger effect = lower value 1 | locus YGL248W, strain PDE1, stronger effect = lower value 0.965 | locus YGL253W, strain hxk2, stronger effect = lower value 0.968 | locus YGR078C, strain PAC10, stronger effect = lower value 0.959 | locus YGR135W, strain pre9, stronger effect = lower value 0.936 | locus YGR252W, strain gcn5, stronger effect = lower value 0.853 | locus YHR013C, strain ard1, stronger effect = lower value 1.04 | locus YHR027C, strain rpn1, stronger effect = lower value 0.989 | locus YHR079C, strain IRE1 (second series), stronger effect = lower value 0.981 | locus YHR079C, strain IRE1, stronger effect = lower value 0.978 | locus YHR094C, strain hxt1, stronger effect = lower value 0.981 | locus YHR129C, strain ARP1, stronger effect = lower value 0.972 | locus YHR142W, strain chs7, stronger effect = lower value 0.987 | locus YHR200W, strain rpn10, stronger effect = lower value 0.93 | locus YIL066C, strain RNR3, stronger effect = lower value 0.987 | locus YIL073C, strain SPO22, stronger effect = lower value 0.896 | locus YIL125W, strain kgd1, stronger effect = lower value 0.952 | locus YIR030C, strain dcg1, stronger effect = lower value 0.964 | locus YJL092W, strain hpr5, stronger effect = lower value 0.995 | locus YJL095W, strain BCK1 (second series), stronger effect = lower value 0.987 | locus YJL115W, strain asf1, stronger effect = lower value 1 | locus YJL129C, strain trk1, stronger effect = lower value 0.903 | locus YJL134W, strain LCB3, stronger effect = lower value 1.01 | locus YJL154C, strain vps35, stronger effect = lower value 1 | locus YJL164C, strain tpk1, stronger effect = lower value 1.01 | locus YJL166W, strain qcr8, stronger effect = lower value 0.998 | locus YJL168C, strain set2, stronger effect = lower value 0.973 | locus YJL187C, strain SWE1 (second series), stronger effect = lower value 0.934 | locus YJL187C, strain SWE1, stronger effect = lower value 0.986 | locus YJR043C, strain POL32, stronger effect = lower value 0.946 | locus YJR066W, strain TOR1, stronger effect = lower value 0.939 | locus YJR075W, strain HOC1, stronger effect = lower value 0.986 and 1.01 | locus YKL068W, stronger effect = lower value 0.977 | locus YKL085W, strain MDH1 (second series), stronger effect = lower value 0.982 | locus YKL085W, strain MDH1, stronger effect = lower value 0.982 | locus YKL160W, strain elf1, stronger effect = lower value 1 | locus YKL190W, strain CNB1, stronger effect = lower value 0.992 | locus YKR026C, strain gcn3, stronger effect = lower value 0.991 | locus YKR091W, strain srl3, stronger effect = lower value 0.995 | locus YLL001W, strain dnm1, stronger effect = lower value 1.01 | locus YLL026W, stronger effect = lower value 0.99 | locus YLL041C, strain sdh2, stronger effect = lower value 0.991 | locus YLR027C, strain aat2, stronger effect = lower value 0.994 | locus YLR039C, strain RIC1, stronger effect = lower value 0.87 | locus YLR058C, strain SHM2, stronger effect = lower value 0.972 | locus YLR102C, strain apc9, stronger effect = lower value 0.997 | locus YLR113W, strain HOG1, stronger effect = lower value 1.04 | locus YLR221C, strain rsa3, stronger effect = lower value 0.972 | locus YLR258W, strain gsy2, stronger effect = lower value 0.986 | locus YLR262C, strain YPT6, stronger effect = lower value 0.877 | locus YLR268W, strain sec22, stronger effect = lower value 0.894 | locus YLR320W, strain mms22, stronger effect = lower value 0.971 | locus YLR330W, strain CHS5, stronger effect = lower value 0.998 | locus YLR342W, strain FKS1 (second series), stronger effect = lower value 0.946 | locus YLR342W, strain FKS1, stronger effect = lower value 0.993 | locus YLR357W, strain rsc2, stronger effect = lower value 0.976 | locus YLR370C, strain arc18, stronger effect = lower value 1.01 | locus YLR384C, strain iki3, stronger effect = lower value 0.996 | locus YML016C, strain PPZ1, stronger effect = lower value 0.993 | locus YML032C, strain rad52, stronger effect = lower value 0.938 | locus YML120C, strain ndi1, stronger effect = lower value 0.956 | locus YML124C, strain tub3, stronger effect = lower value 0.993 | locus YMR058W, strain fet3, stronger effect = lower value 0.975 | locus YMR078C, strain ctf18, stronger effect = lower value 0.96 | locus YMR125W, strain sto1, stronger effect = lower value 0.999 | locus YMR129W, stronger effect = lower value 0.996 | locus YMR205C, strain PFK2, stronger effect = lower value 0.976 | locus YMR223W, strain ubp8, stronger effect = lower value 0.923 | locus YMR231W, strain pep5, stronger effect = lower value 1 | locus YMR263W, strain SAP30, stronger effect = lower value 0.997 | locus YNL067W, strain RPL9B, stronger effect = lower value 0.979 | locus YNL071W, strain lat1, stronger effect = lower value 0.988 | locus YNL175C, strain NOP13, stronger effect = lower value 0.958 | locus YNL183C, strain NPR1, stronger effect = lower value 0.962 | locus YNL197C, strain WHI3, stronger effect = lower value 0.966 | locus YNL209W, strain ssb2, stronger effect = lower value 0.979 | locus YNL224C, strain SQS1, stronger effect = lower value 0.974 | locus YNL233W, strain BNI4, stronger effect = lower value 0.924 | locus YNL248C, strain rpa49, stronger effect = lower value 0.983 | locus YNL250W, strain rad50, stronger effect = lower value 0.971 | locus YNL271C, strain bni1, stronger effect = lower value 0.951 | locus YNL298W, strain CLA4, stronger effect = lower value 0.92 | locus YNL307C, strain MCK1, stronger effect = lower value 0.99 | locus YNL322C, strain KRE1 (second series), stronger effect = lower value 0.998 | locus YNR049C, strain mso1, stronger effect = lower value 1.01 | locus YOL012C, strain htz1 0.774 | locus YOR001W, strain rrp6, stronger effect = lower value 0.985 | locus YOR061W, strain CKA2, stronger effect = lower value 0.995 | locus YOR069W, strain VPS5, stronger effect = lower value 0.998 | locus YOR070C, strain gyp1, stronger effect = lower value 0.986 | locus YOR080W, strain dia2, stronger effect = lower value 0.994 | locus YOR083W, strain WHI5 (second series), stronger effect = lower value 0.98 | locus YOR083W, strain WHI5, stronger effect = lower value 0.965 | locus YOR106W, strain vam3, stronger effect = lower value 0.982 | locus YOR136W, strain idh2, stronger effect = lower value 0.965 | locus YOR144C, strain elg1, stronger effect = lower value 0.963 | locus YOR231W, strain MKK1, stronger effect = lower value 0.98 | locus YOR265W, strain rbl2, stronger effect = lower value 0.985 | locus YOR270C, strain vph1, stronger effect = lower value 0.963 | locus YOR290C, strain snf2, stronger effect = lower value 0.95 | locus YOR316C, strain cot1, stronger effect = lower value 0.982 | locus YPL051W, strain arl3, stronger effect = lower value 0.983 | locus YPL055C, strain LGE1, stronger effect = lower value 0.894 | locus YPL078C, strain atp4, stronger effect = lower value 0.994 | locus YPL106C, strain sse1, stronger effect = lower value 1.02 | locus YPL240C, strain hsp82, stronger effect = lower value 0.988 | locus YPL241C, strain CIN2, stronger effect = lower value 0.985 | locus YPL256C, strain CLN2, stronger effect = lower value 0.975 | locus YPR119W, strain clb2, stronger effect = lower value 0.981 | locus YPR141C, strain kar3, stronger effect = lower value 0.973 | locus YPR167C, strain met16, stronger effect = lower value 0.978
